Measurements: PubChem BioAssay (NCI)
About 83,000 compounds went through this panel and 20% of them were active in at least one assay; those are over-represented in the sample as a whole.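 The test compound was applied at a single concentration to cells in 96-well plates for 48 hours, and percent growth was recorded.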 A number with no mark means an inactive call. Calls of active or inactive are those of the source. How the source made its calls: active means growth percent below 10; inactive means the rest.

Tested on: MDA-MB-435 melanoma
Test: NCI-60 one-dose screen, 48 h (100 = growth as untreated, 0 = no growth, -100 = all killed)
Settings: 10 µM unless noted

Row | SMILES | growth
1 | COc1ccc(/C=C/c2nc(-c3n[nH]c(=O)n3-c3ccccc3)c3ccccc3n2)cc1 | 99.4%
2 | COc1ccc(-c2n[nH]nc2-c2csc3ccccc23)cc1OC | -31.8% (active)
3 | CSc1nc(-c2cccc(NC(=O)CCl)c2)c(C#N)c(=O)n1C | 54.5%
4 | Cc1cc(C)c2nc3nc(C)cc(C)c3c(N)c2c1 | 29.5%
5 | Cc1nn(-c2cc(=O)[nH]c3ccccc23)c(N)c1C#N | 106%
6 | CCOC(=O)c1c(C(=O)OCC)c2cc(-c3ccn4c(C(=O)c5ccccc5)c(C(=O)OCC)c(C(=O)OCC)c4c3)ccn2c1C(=O)c1ccccc1 | 99.9%
7 | CNC(=O)c1cc(Oc2ccc(NC(=O)Nc3ccc(Cl)c(SC)c3)c(F)c2)ccn1 | 32.6%
8 | O=c1nc2oc3ccc4ccccc4c3cc-2s1 | -58.5% (active)
9 | CN(C)C(=S)N=Nc1c(O)[nH]c2ccccc12 | 40.3%
10 | CC(=O)O[C@H]1CC[C@]2(C)[C@H]3CC=C4[C@@H]5CC(C)(C)CC[C@]5(C(=O)NCCNCCN)CC[C@@]4(C)[C@]3(C)CC[C@H]2C1(C)C | -55.5% (active)
11 | O=C1c2cc3c(cc2-c2c1c1ccc(F)cc1c(=O)n2CCCNCCO)OCO3 | -71.5% (active)
12 | COc1cc(/C=C/C(=O)c2c(C)oc3nc[nH]c(=O)c23)cc(OC)c1OC | 74.4%
13 | COC[C@H](C)n1c(C2CCOCC2)nc2cnc3cc(-c4c(C)noc4C)c(OC)cc3c21 | 44.5%
14 | Cn1cc(-c2nonc2-c2c[nH]c3ccc(F)cc23)c2cccnc21 | 62.3%
15 | COc1cc2c(cc1-c1c(C)noc1C)ncc1nc(C3CCOCC3)n([C@H](C)COC(F)F)c12 | 40.6%
16 | CC1=C[C@H]2c3c(c(O)c(O)c4oc5cc(O)ccc5c(=O)c34)[C@H](c3cc(O)c(O)c4oc5cc(O)ccc5c(=O)c34)[C@H]2C(C)(C)C1 | 20%
17 | COc1cc(-c2nn(-c3ccc(Br)cc3)cc2C(=O)O)ccc1O | 97%
18 | COc1cc(C2CC(=O)c3ccccc3N2)cc(OC)c1OC (centres undefined) | 105%
19 | CC1=NN(c2nc(-c3ccc(Cl)cc3)c(C#N)c(N3CCOCC3)n2)C(=O)C1 | 87.8%
20 | COCCNc1ccc2c3c(cccc13)C(=O)N(CCN(C)C)C2=O | 25.9%

Row | SMILES | growth
21 | CCOC(=O)c1cc(C(=O)c2ccc(O)c(O)c2)n2ccc(-c3ccn4c(C(=O)c5ccc(O)c(O)c5)cc(C(=O)OCC)c4c3)cc12 | 99.9%
22 | CCN=C1C=CC(=C(c2ccc(N)cc2)c2ccc(N(CC)CC)c(C)c2)C=C1 | -41.2% (active)
23 | COc1ccc(/C=C\c2cc(OC)c(OC)c(OC)c2)cc1OC(=O)c1cccc(Cn2cc(CCOC(=O)[C@H](N)Cc3cn(C)c4ccccc34)nn2)c1 | -32.7% (active)
24 | Cc1cc(N2CCSCC2)nc(NC2CCCC(Nc3ccnc4cc(Cl)ccc34)C2)n1 (centres undefined) | -88.5% (active)
25 | CSc1nc(NCCO)c(C#N)c(-c2cccc([N+](=O)[O-])c2)n1 | 99.8%
26 | Cc1ccc(C2=NN3C(C2)c2cc(Br)ccc2OC32CCN(Cc3ccccc3)CC2)o1 (centres undefined) | 94%
27 | COc1ccc(/C=C(\C#N)C(=O)Nc2cccc(Nc3nc(SC)nc(-c4cccc([N+](=O)[O-])c4)c3C#N)c2)cc1OC | 103%
28 | CCN(CC)CCCCNc1c2ccc(Cl)cc2nc2ccc(OC)cc12 | -89.2% (active)
29 | O=C(/C=C/c1cc(CN2CCOCC2)c(O)c2ncccc12)c1cc(CN2CCOCC2)c(O)c2ncccc12 | 21%
30 | COc1cc(-c2nc3ccccc3[nH]2)ccc1OCC(=O)N=Nc1c(O)[nH]c2ccc(Cl)cc12 | -71.1% (active)
31 | COc1ccc(-n2nc(C)c3c(Nc4ccc(NC(=O)Nc5cc(C(F)(F)F)ccc5F)cc4)ncnc32)cc1 | 53%
32 | COc1cc(-c2nc3cc(Cl)c(Cl)cc3[nH]2)ccc1OCC(=O)N=Nc1c(O)[nH]c2ccccc12 | -94.9% (active)
33 | CN(C)CCN1C(=O)c2cccc3c(N)ccc(c23)C1=O | 39.6%
34 | Cc1nc2ccccc2n1C(=O)C[C@@H]1NC(=S)NC1=O | 97.8%
35 | CCN(CC)c1ccc(-c2cc(-c3cc(OC)c(OC)c(OC)c3)nc(N3CCOCC3)c2C#N)cc1 | -27.5% (active)
36 | O=C1c2cc3c(cc2-c2c1c1cc(F)c(F)cc1c(=O)n2CCCn1ccnc1)OCO3 | 8.57% (active)
37 | O=C(Cn1cccc(Nc2ccccc2)c1=O)Nc1ccccc1 | 97.3%
38 | COc1cc(-c2nc3ccccc3[nH]2)ccc1OCc1nnc(-c2ccc(CC(C)C)cc2)o1 | 98%
39 | FC(F)(F)c1ccc(-c2cn3nc(-c4c[nH]c5ccc(Br)cc45)sc3n2)cc1 | 100%
